# Laboratory results reported in PubChem BioAssay AID624354 (Sanford-Burnham Center for Chemical Genomics, 2012).
# Among all 360,000 compounds or so, about 3,800 (1.1%) were called active. The full list was thinned out, with actives kept by preference. Values without a mark were called inactive.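 The calls were made as follows: active = compounds causing at least 50% loss of cell viability in the single-dose screen, relative to plate controls; inactive = the rest.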
# Test: TRAIL-exposed caspase-8 expressing cell killing – NB7+C8 cells, ATPlite luminescence, TRAIL sensitizer project, primary screen (AID 624354)
# Settings: at 10 µM, hits give high values
row,SMILES,"inhibition (viability loss, TRAIL sensitization)"
1,CNC(=O)n1ccc(C(=O)N2CCCCC2)n1,-8.01%
2,Cc1ccc(-c2nc(-c3cccnc3)sc2CC(=O)Nc2ccc(C)c(Cl)c2)cc1,18.7%
3,O=C(NNc1c2ccccc2nc2ccccc12)c1cc2ccccc2cc1O,11.6%
4,CCOC(=O)N1CCN(C(=O)C2CCN(S(C)(=O)=O)CC2)CC1,9.65%
5,CC(=O)c1sc(NC(=O)c2ccc(C)cc2)nc1C,68.3% (active)
6,O=C(CSC(=S)N1CCOCC1)c1ccccc1,57.5% (active)
7,Cc1cc(Br)cn2c(Cc3ccccc3C(F)(F)F)c(-c3ccc(Cl)cc3)nc12,22.1%
8,Cc1occc1C(=O)N/N=C/c1ccc(-c2cccc([N+](=O)[O-])c2)o1,-8.06%
9,CCN(C(=O)COc1ccc(C(=O)c2ccccc2)cc1)c1ccccc1,5.81%
10,O=C(Nc1ccc2c(c1)OCCO2)C(C1CC1)N1CCC(Cc2ccccc2)CC1 (stereo not given),1.75%
11,O=C(NCCc1ccccc1Cl)C1CCC(=O)N(CCCc2ccccc2)C1 (stereo not given),6.8%
12,CCC(=O)Nc1ccc(S(=O)(=O)Nc2c(NC)c3ccccc3oc2=O)cc1,1.26%
13,O=[N+]([O-])c1cc(Br)c(O)c(/C=N/Nc2nc3ccccc3s2)c1,51.2% (active)
14,Fc1ccc(/C=N/Nc2nc(-c3cccnc3)nc3ccccc23)cc1,50.2% (active)
15,COc1ccc([C@H]2CC(=O)C[C@@H](CCn3cc(CC4CCCC4)nn3)O2)cc1,6.31%
16,COc1ccc(-c2cc3ccc(OCc4nn[nH]n4)cc3oc2=O)cc1,56.7% (active)
17,COC(=O)c1cccc(C(=O)N2CCCC(Nc3ccc4c(c3)OCCO4)C2)c1 (stereo not given),-3.93%
18,CN1CCN(CCCNC(=O)c2ccc(/C=C3\Oc4ccccc4N(Cc4ccc(Cl)cc4)C3=O)cc2)CC1,70.5% (active)
19,COc1ccc2c(c1)CCCO[C@]21O[C@H](CCO)C[C@H](O)[C@H]1O,2.33%
20,COc1ccc(C(O)c2nc(-c3ccc4c(c3)OCO4)cs2)cc1 (stereo not given),-6.82%

row,SMILES,"inhibition (viability loss, TRAIL sensitization)"
1,O=C(NCCc1ccccn1)c1cc(-c2ccc(Cl)cc2)nc2ccccc12,7.97%
2,COCc1cc(=O)oc2cc(NS(=O)(=O)c3ccc(C)cc3)ccc12,2.58%
3,CCOC(=O)c1c(Cc2ccc(Cl)cc2)c[nH]c1C,-5.16%
4,O=c1ccn([C@@H]2O[C@H](CNS(=O)(=O)c3cc4ccccc4s3)[C@@H](O)[C@H]2O)c(=O)[nH]1,5.61%
5,CC(C)COc1ccc(C(=O)OCC(=O)NCCC2=CCCCC2)cc1,-6.49%
6,COc1ccc(CC(N)c2csc(NC(=O)NC(c3ccccc3)c3ccccc3)n2)cc1 (stereo not given),44.6%
7,CC(=O)Nc1ccc2nc(NC(=O)CS(=O)(=O)c3ccc(F)cc3)sc2c1,-11.1%
8,O=C(N/N=C/c1cc([N+](=O)[O-])ccc1O)/C(=C\c1cccs1)NC(=O)c1ccccc1,41.5%
9,O=C1NC[C@H](Cc2ccc(O)cc2)N(C[C@@H]2CCCN2C[C@H](Cc2ccccc2)N2C[C@H](Cc3ccccc3)N(CC3CCCCC3)C(=O)C2=O)C1=O,-7.58%
10,Cn1nc(C(C)(C)C)c(NC(=O)c2sccc2Cl)c1C(C)(C)C,15.6%
11,CNC(=O)/C(=C\C=C\c1ccccc1)NC(=O)c1ccc([N+](=O)[O-])cc1,-5.87%
12,Clc1ccc(-c2cc(-c3ccccn3)on2)c(Cl)c1,87.7% (active)
13,CCN(C(=O)CN1C(=O)/C(=C/c2ccc(F)cc2)SC1=S)C1CCS(=O)(=O)C1 (stereo not given),-9.46%
14,O=C(/C=C/Nc1ccc(S(=O)(=O)Nc2cnc3ccccc3n2)cc1)c1cccnc1,-7.32%
15,N/C(=N\OC(=O)c1ccc([N+](=O)[O-])cc1)c1ccccn1,24.5%
16,CN(C(=O)CN1C(=O)/C(=C/c2ccc(Cl)cc2)SC1=S)C1CCS(=O)(=O)C1 (stereo not given),10.1%
17,CCCNC(=S)N1CCC(NC(=O)C23CC4CC(CC(C4)C2)C3)CC1,26.6%
18,COc1ccc(NC(=O)c2ccc(C#CC(C)(C)O)cc2)cc1,0.194%
19,COc1cccc(C(=O)Nc2ccc(N3CCCC3)cc2)c1,46.7% (active)
20,COc1ccc(C(=O)Nc2ccccc2C(=O)N/N=C/c2ccc(O)c(OC)c2)cc1,95.8% (active)

row,SMILES,"inhibition (viability loss, TRAIL sensitization)"
1,Cc1sc2ncnc(N3CCC(C(=O)Nc4ccc(F)cc4Cl)CC3)c2c1C,13.1%
2,Cc1ccc(S(=O)(=O)N(C)C)cc1NC(=O)c1ccc(-n2cncn2)c([N+](=O)[O-])c1,-6.94%
3,CCOc1cc(N2CCOCC2)c(OCC)cc1NC(=O)C1=NN(c2cccc(C)c2)C(=O)CC1,3.1%
4,c1ccc2[nH]c(-c3nc4ccccc4[nH]3)nc2c1,69.4% (active)
5,O=c1c(-c2ccccc2Cl)c[nH]n1-c1ccccc1,1.07%
6,COc1cccc(NC(=O)CN(C)CC(=O)c2c(N)n(Cc3ccccc3)c(=O)n(C)c2=O)c1,-2.67%
7,COC(=O)c1sc(NC(=O)COC(=O)C2CCC2)c(C(=O)OC)c1C,-0.357%
8,COc1cccc(C(=O)N/N=C(\C)c2cccc(NC(=O)c3ccc(F)cc3)c2)c1OC,16.9%
9,CC(C)CC(=O)N1CCN(Cc2ccccc2Br)CC1,-13.2%
10,COc1cc2c(cc1OC)CN(C(=O)c1cc(S(=O)(=O)N3CCCCC3)ccc1Cl)CC2,1.71%
11,Cc1ccc(S(=O)(=O)N2CCC3(CC2)OCCO3)c(C)c1,1.61%
12,COc1ccc(C(=O)NC(C)Cn2nc(C)cc2C)cc1OC1CCN(C(C)=O)CC1 (stereo not given),8.29%
13,Cc1nnc(SC(C(=O)Nc2cc(Cl)cc(Cl)c2)c2ccccc2)[nH]c1=O (stereo not given),-3.74%
14,COc1cccc(/C=N\NC(=O)C2=NNC(=O)C2C)c1O (stereo not given),61.6% (active)
15,Cc1ccc2sc(NNC(=O)c3ccc4c(c3)OCCO4)nc2c1C,-37.1%
16,CCc1ccc(S(=O)(=O)Nc2ccc(C)c(NS(C)(=O)=O)c2)cc1,-5.21%
17,Cc1csc(SCC(=O)Nc2ccc(C)c(S(=O)(=O)N(C)C)c2)n1,1.13%
18,Oc1cccc2cc(-c3ccncc3)cnc12,47.7%
19,CCOc1ccc2cc(C#N)c(SCC(=O)OC)nc2c1,51.7% (active)
20,COC(=O)c1cc(S(=O)(=O)N2CCN(c3cc(C)ccc3C)CC2)c[nH]1,-3.18%
